# Data taken from PMC7862700, “An all-to-all approach to the identification of sequence-specific readers for epigenetic DNA modifications on cytosine”.
# Key:
# Assay in all cases: DAPPL (digital affinity profiling via proximity ligation, sequencing); 10 mM Tris-HCl pH 7.5, 50 mM NaCl, 1 mM DTT, 4% glycerol, room temperature, 30 min; GST-TFs on glutathione beads, 16-mer random dsDNA library, 0.1% formaldehyde crosslink after washing; high values mean tight binding
# [1] = molecular target: T1, ELK1 (Homo sapiens, UniProt P19419 1-428); conditions: protein: recombinant; tags: N-terminal GST; dsDNA, one strand shown
# T1 sequence: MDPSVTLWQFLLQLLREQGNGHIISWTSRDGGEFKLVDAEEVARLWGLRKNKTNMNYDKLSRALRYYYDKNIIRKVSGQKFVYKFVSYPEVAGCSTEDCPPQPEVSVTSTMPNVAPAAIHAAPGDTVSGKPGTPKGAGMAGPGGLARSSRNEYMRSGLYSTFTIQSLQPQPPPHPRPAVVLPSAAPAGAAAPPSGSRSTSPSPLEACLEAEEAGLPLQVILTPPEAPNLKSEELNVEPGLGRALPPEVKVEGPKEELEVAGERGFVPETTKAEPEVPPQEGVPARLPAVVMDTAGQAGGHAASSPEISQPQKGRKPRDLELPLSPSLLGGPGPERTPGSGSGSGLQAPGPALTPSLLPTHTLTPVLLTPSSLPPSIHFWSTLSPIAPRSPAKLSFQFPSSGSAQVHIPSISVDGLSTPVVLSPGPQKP
# In short: (§1)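 In yeast, human transcription factors were expressed with a GST fusion, then pulled down on glutathione beads and given DNA barcodes. Pooled with a tag-only sample, they were exposed to 200 nmole of a 16-mer random double-stranded DNA library (Tris/NaCl/DTT/glycerol buffer, room temperature, 30 min), washed, crosslinked with 0.1% formaldehyde, proximity-ligated using BsaI/T4 ligase for 1 h at 37 °C, PCR-amplified and read on an Illumina NextSeq500. Each hexamer's frequency of reads for a factor, divided by the matching frequency for the tag-only sample, gives the binding signal.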
# [2] = molecular target: T2, GABPA (Homo sapiens, UniProt Q06546 1-454); conditions: protein: recombinant; tags: N-terminal GST; dsDNA, one strand shown
# T2 sequence: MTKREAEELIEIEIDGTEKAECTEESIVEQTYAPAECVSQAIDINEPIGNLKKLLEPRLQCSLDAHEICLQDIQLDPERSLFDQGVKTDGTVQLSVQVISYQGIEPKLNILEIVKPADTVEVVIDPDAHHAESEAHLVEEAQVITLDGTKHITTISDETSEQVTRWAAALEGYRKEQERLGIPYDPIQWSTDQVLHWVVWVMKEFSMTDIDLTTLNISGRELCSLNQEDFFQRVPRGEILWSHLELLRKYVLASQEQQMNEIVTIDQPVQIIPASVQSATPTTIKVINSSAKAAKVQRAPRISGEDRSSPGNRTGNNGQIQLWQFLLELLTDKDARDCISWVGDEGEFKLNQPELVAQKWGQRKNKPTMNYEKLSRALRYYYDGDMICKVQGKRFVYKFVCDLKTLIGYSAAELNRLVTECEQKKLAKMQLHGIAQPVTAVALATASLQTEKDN
# In short: as §1
# [3] = molecular target: T3, ERG (Homo sapiens, UniProt P11308 1-479); conditions: protein: recombinant; tags: N-terminal GST; dsDNA, one strand shown
# T3 sequence: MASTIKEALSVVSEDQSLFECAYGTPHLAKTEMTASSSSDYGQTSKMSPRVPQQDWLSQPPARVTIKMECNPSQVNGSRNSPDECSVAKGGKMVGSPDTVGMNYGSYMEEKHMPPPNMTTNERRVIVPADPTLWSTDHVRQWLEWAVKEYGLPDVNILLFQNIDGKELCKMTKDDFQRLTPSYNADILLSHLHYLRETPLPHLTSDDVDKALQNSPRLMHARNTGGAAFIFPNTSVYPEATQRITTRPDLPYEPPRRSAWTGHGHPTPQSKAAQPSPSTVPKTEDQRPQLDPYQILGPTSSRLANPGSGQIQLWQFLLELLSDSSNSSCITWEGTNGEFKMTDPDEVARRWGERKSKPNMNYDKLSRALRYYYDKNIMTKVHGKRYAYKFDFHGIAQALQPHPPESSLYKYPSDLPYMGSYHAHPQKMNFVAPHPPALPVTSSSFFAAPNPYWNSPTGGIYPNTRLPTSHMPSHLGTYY
# In short: as §1
# [4] = molecular target: ELF1 (Homo sapiens, UniProt P32519 1-619); conditions: protein: recombinant; tags: N-terminal GST; dsDNA, one strand shown
# Sequence of ELF1 (P32519 whole entry): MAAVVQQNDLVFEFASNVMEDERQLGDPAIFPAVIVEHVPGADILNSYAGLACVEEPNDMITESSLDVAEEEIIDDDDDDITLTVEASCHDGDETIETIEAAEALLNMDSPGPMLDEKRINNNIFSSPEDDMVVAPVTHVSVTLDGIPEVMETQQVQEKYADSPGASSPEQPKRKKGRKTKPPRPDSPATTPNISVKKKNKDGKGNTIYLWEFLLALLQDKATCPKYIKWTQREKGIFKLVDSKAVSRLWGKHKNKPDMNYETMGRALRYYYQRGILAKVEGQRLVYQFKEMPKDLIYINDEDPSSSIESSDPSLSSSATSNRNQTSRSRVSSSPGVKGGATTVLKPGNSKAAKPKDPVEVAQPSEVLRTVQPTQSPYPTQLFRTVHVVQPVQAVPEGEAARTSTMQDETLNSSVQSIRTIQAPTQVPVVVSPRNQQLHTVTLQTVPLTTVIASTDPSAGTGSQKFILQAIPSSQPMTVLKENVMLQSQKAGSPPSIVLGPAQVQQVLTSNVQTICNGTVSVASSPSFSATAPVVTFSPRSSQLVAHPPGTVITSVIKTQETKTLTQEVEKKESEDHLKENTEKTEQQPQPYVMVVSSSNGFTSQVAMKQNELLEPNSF
# In short: as §1
# [5] = molecular target: SPI1 (Homo sapiens, UniProt P17947 1-270); conditions: protein: recombinant; tags: N-terminal GST; dsDNA, one strand shown
# In short: as §1
# [6] = molecular target: SPIB (Homo sapiens, UniProt Q01892 1-262); conditions: protein: recombinant; tags: N-terminal GST; dsDNA, one strand shown
# Sequence of SPIB (Q01892 whole entry): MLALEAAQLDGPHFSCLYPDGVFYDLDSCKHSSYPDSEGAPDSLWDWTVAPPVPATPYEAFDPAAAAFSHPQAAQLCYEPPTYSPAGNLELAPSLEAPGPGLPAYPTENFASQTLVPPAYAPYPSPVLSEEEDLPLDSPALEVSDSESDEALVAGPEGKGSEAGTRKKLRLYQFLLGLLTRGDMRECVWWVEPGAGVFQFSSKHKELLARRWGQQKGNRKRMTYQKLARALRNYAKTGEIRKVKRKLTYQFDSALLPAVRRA
# In short: as §1
# [7] = molecular target: HSF1 (Homo sapiens, UniProt Q00613 1-529); conditions: protein: recombinant; tags: N-terminal GST; chain copies: 3; dsDNA, one strand shown
# Sequence of HSF1 (Q00613 whole entry): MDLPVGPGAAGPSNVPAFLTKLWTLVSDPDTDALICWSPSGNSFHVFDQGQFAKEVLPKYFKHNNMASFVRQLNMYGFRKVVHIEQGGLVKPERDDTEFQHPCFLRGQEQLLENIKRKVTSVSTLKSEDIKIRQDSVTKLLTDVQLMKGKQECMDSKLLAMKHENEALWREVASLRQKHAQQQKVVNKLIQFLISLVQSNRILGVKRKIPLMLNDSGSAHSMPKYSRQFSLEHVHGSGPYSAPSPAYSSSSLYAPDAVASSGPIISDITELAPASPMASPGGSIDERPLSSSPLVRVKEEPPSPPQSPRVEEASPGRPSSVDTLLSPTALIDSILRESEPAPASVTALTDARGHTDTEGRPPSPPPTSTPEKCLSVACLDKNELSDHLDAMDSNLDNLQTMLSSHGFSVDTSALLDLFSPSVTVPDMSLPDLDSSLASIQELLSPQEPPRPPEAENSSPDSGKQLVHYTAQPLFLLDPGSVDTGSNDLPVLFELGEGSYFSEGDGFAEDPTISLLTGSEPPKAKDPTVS
# In short: as §1
# [8] = molecular target: T4, SPIC (Homo sapiens, UniProt Q8N5J4 1-248); conditions: protein: recombinant; tags: N-terminal GST; dsDNA, one strand shown
# T4 sequence: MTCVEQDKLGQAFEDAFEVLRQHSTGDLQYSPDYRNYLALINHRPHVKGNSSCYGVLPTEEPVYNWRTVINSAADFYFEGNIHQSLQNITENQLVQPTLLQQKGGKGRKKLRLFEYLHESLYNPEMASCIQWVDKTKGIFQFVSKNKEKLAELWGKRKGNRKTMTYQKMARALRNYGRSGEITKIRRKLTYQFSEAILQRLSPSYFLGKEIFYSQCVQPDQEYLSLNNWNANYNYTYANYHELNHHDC
# In short: as §1
# [9] = molecular target: T5, ELK4 (Homo sapiens, UniProt P28324-2 1-405); conditions: protein: recombinant; tags: N-terminal GST; dsDNA, one strand shown
# T5 sequence: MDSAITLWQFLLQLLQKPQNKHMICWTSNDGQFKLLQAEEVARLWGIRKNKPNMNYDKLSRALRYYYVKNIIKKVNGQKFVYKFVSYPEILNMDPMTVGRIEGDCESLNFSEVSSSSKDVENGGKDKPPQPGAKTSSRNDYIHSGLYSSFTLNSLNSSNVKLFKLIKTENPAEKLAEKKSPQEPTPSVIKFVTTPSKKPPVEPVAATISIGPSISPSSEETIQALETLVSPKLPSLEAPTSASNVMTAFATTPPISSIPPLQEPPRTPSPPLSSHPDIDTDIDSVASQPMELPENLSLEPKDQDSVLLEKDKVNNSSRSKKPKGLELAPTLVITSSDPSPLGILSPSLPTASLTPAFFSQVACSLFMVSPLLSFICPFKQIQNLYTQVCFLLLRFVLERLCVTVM
# In short: as §1
# [10] = molecular target: T6, ETV3L (Homo sapiens, UniProt Q6ZN32 1-361); conditions: protein: recombinant; tags: N-terminal GST; dsDNA, one strand shown
# T6 sequence: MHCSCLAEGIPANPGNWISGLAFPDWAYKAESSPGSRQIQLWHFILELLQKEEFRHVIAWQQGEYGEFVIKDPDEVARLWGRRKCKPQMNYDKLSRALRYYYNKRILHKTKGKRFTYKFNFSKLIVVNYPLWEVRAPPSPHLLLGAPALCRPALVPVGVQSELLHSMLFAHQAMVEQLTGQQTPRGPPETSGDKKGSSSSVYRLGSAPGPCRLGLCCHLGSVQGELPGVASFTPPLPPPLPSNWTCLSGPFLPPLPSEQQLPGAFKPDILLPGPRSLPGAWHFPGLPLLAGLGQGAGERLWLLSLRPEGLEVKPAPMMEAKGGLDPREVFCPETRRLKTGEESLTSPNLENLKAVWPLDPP
# In short: as §1
# [11] = molecular target: T7, ETS2 (Homo sapiens, UniProt P15036 1-469); conditions: protein: recombinant; tags: N-terminal GST; dsDNA, one strand shown
# T7 sequence: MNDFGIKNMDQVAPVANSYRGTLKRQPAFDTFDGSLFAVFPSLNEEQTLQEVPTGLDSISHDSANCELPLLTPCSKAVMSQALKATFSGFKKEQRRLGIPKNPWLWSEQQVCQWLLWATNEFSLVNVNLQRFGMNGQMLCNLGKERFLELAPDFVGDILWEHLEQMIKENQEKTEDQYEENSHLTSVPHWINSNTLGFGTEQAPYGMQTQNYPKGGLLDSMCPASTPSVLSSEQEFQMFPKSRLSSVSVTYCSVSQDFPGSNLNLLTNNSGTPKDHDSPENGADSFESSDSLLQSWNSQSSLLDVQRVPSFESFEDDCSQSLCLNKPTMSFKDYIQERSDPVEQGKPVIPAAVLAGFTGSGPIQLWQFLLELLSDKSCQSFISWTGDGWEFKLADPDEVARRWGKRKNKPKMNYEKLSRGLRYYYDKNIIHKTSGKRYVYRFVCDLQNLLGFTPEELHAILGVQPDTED
# In short: as §1
# [12] = molecular target: T8, ETV7 (Homo sapiens, UniProt Q9Y603 1-341); conditions: protein: recombinant; tags: N-terminal GST; dsDNA, one strand shown
# T8 sequence: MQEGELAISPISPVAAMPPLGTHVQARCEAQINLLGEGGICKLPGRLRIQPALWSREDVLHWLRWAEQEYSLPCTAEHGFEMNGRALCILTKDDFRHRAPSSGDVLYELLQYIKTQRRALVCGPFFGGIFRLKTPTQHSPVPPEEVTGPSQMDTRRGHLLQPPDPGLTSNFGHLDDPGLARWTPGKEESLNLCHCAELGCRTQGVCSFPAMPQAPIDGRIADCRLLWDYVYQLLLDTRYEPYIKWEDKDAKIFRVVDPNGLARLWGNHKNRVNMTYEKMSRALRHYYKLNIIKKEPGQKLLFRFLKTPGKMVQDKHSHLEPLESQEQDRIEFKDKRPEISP
# In short: as §1
# [13] = molecular target: ETV6 (Homo sapiens, UniProt P41212 1-452); conditions: protein: recombinant; tags: N-terminal GST; dsDNA, one strand shown
# Sequence of ETV6 (P41212 whole entry): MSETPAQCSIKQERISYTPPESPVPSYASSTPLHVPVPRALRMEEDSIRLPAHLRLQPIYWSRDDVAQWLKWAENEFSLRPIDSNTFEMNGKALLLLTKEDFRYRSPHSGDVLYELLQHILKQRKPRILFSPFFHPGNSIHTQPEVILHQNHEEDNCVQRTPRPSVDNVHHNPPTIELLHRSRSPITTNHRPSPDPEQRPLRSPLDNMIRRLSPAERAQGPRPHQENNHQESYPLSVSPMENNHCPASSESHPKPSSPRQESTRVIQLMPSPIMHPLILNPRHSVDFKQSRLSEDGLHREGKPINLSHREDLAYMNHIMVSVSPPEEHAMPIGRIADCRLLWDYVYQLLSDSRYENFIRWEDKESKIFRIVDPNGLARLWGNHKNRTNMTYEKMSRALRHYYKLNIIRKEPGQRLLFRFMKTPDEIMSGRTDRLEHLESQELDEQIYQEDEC
# In short: as §1
Sequence,binding signal [1],binding signal [2],binding signal [3],binding signal [4],binding signal [5],binding signal [6],binding signal [7],binding signal [8],binding signal [9],binding signal [10],binding signal [11],binding signal [12],binding signal [13]
CACTAG,"1.04 fold enrichment (6-mer frequency, TF over GST control)","1.02 fold enrichment (6-mer frequency, TF over GST control)","1.04 fold enrichment (6-mer frequency, TF over GST control)","1.09 fold enrichment (6-mer frequency, TF over GST control)","1.06 fold enrichment (6-mer frequency, TF over GST control)","1 fold enrichment (6-mer frequency, TF over GST control)","1.24 fold enrichment (6-mer frequency, TF over GST control)","1.05 fold enrichment (6-mer frequency, TF over GST control)","1.06 fold enrichment (6-mer frequency, TF over GST control)","1.03 fold enrichment (6-mer frequency, TF over GST control)","1.01 fold enrichment (6-mer frequency, TF over GST control)","1.01 fold enrichment (6-mer frequency, TF over GST control)","1.01 fold enrichment (6-mer frequency, TF over GST control)"
GGAATG,–,–,–,–,–,–,"1.25 fold enrichment (6-mer frequency, TF over GST control)",–,–,–,–,–,–
